# Results from publication PMC7862700, “An all-to-all approach to the identification of sequence-specific readers for epigenetic DNA modifications on cytosine”.
# Columns and labels:
# Assay in all cases: DAPPL (digital affinity profiling via proximity ligation, sequencing); 10 mM Tris-HCl pH 7.5, 50 mM NaCl, 1 mM DTT, 4% glycerol, room temperature, 30 min; GST-TFs on glutathione beads, 16-mer random dsDNA library, 0.1% formaldehyde crosslink after washing; high values mean tight binding
# FEV = molecular target: T1, FEV (Homo sapiens, UniProt Q99581 1-238); conditions: protein: recombinant; tags: N-terminal GST; dsDNA, one strand shown
# T1 sequence: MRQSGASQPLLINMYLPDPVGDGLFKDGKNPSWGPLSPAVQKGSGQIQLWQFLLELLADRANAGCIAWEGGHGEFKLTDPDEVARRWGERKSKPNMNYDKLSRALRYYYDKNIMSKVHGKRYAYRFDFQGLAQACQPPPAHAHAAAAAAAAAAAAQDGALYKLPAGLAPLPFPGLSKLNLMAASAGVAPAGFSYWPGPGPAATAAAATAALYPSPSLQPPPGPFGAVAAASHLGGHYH
# Outline: (§1)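 Human transcription factors fused to GST were expressed in yeast, captured on glutathione beads, given DNA barcodes and pooled with a GST-only negative control. Pools were incubated with 200 nmole of a 16-mer random double-stranded DNA library in Tris/NaCl/DTT/glycerol buffer at room temperature for 30 min. They were then washed, crosslinked with 0.1% formaldehyde, proximity-ligated (BsaI/T4 ligase, 1 h, 37 °C), PCR-amplified and sequenced on an Illumina NextSeq500. Binding signal is each 6-mer's read frequency for a factor divided by its frequency for the GST control.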
# ETV5 = ETV5 (Homo sapiens, UniProt P41161 1-510); conditions: protein: recombinant; tags: N-terminal GST; dsDNA, one strand shown
# Outline: as §1
# HSF1 = HSF1 (Homo sapiens, UniProt Q00613 1-529); conditions: protein: recombinant; tags: N-terminal GST; chain copies: 3; dsDNA, one strand shown
# Outline: as §1
# SPIC = molecular target: T2, SPIC (Homo sapiens, UniProt Q8N5J4 1-248); conditions: protein: recombinant; tags: N-terminal GST; dsDNA, one strand shown
# T2 sequence: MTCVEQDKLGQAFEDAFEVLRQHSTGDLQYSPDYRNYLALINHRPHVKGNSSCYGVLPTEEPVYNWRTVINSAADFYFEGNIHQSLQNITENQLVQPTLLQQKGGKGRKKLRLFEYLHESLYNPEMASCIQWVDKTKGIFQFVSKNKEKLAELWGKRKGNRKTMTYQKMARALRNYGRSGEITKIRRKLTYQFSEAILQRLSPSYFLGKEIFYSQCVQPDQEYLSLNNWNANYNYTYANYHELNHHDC
# Outline: as §1
# ELF4 = ELF4 (Homo sapiens, UniProt Q99607 1-663); conditions: protein: recombinant; tags: N-terminal GST; dsDNA, one strand shown
# Outline: as §1
# ELK4 = molecular target: T3, ELK4 (Homo sapiens, UniProt P28324-2 1-405); conditions: protein: recombinant; tags: N-terminal GST; dsDNA, one strand shown
# T3 sequence: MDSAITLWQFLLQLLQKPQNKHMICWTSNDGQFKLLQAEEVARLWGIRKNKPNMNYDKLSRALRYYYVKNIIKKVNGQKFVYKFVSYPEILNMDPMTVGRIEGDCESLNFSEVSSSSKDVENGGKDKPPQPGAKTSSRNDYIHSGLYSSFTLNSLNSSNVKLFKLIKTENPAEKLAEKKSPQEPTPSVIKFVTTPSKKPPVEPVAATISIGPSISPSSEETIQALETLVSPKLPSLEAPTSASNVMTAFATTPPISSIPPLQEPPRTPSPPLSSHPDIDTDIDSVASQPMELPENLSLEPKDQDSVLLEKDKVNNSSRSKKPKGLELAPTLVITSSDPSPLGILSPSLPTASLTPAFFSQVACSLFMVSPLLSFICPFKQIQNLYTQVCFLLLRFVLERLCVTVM
# Outline: as §1
# ETV2 = molecular target: T4, ETV2 (Homo sapiens, UniProt O00321 1-342); conditions: protein: recombinant; tags: N-terminal GST; dsDNA, one strand shown
# T4 sequence: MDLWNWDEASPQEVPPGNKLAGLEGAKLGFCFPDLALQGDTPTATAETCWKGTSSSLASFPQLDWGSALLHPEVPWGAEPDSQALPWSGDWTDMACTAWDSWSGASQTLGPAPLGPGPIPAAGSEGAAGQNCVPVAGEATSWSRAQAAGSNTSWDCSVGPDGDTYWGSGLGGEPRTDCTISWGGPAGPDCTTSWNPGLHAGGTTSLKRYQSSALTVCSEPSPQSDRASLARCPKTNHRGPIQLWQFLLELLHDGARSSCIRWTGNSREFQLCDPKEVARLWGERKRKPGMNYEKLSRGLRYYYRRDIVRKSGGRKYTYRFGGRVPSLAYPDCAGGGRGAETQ
# Outline: as §1
# ELF3 = molecular target: T5, ELF3 (Homo sapiens, UniProt P78545 1-371); conditions: protein: recombinant; tags: N-terminal GST; dsDNA, one strand shown
# T5 sequence: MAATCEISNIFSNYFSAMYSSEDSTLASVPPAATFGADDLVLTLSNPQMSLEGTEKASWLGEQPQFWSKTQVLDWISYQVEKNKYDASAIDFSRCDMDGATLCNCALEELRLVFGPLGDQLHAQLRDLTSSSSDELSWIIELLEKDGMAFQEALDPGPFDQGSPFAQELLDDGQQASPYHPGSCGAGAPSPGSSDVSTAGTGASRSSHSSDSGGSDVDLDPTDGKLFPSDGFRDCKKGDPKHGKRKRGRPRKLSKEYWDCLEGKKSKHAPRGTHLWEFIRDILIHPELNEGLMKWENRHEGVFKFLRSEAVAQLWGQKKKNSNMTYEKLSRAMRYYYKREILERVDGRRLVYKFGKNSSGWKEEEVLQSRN
# Outline: as §1
# CRX = CRX (Homo sapiens, UniProt O43186 1-299); conditions: protein: recombinant; tags: N-terminal GST; dsDNA, one strand shown
# Outline: as §1
# ETV1 = ETV1 (Homo sapiens, UniProt P50549 1-477); conditions: protein: recombinant; tags: N-terminal GST; dsDNA, one strand shown
# Outline: as §1
# ERF = molecular target: T6, ERF (Homo sapiens, UniProt P50548 1-548); conditions: protein: recombinant; tags: N-terminal GST; dsDNA, one strand shown
# T6 sequence: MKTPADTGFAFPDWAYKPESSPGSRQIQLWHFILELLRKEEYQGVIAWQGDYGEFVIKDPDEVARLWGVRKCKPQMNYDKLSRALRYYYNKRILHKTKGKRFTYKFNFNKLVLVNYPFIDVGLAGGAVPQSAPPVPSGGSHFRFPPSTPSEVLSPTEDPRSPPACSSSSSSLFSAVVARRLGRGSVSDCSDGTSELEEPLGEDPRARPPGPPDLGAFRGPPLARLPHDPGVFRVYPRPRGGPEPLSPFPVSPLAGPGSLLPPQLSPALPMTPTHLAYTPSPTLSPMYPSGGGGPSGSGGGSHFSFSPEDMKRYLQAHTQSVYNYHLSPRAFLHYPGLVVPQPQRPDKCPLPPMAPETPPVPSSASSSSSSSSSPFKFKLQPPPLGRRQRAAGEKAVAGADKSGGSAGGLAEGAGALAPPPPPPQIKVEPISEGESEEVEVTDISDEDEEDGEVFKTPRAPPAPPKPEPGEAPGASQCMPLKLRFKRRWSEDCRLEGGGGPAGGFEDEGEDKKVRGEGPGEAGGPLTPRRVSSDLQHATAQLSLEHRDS
# Outline: as §1
# ETV3L = molecular target: T7, ETV3L (Homo sapiens, UniProt Q6ZN32 1-361); conditions: protein: recombinant; tags: N-terminal GST; dsDNA, one strand shown
# T7 sequence: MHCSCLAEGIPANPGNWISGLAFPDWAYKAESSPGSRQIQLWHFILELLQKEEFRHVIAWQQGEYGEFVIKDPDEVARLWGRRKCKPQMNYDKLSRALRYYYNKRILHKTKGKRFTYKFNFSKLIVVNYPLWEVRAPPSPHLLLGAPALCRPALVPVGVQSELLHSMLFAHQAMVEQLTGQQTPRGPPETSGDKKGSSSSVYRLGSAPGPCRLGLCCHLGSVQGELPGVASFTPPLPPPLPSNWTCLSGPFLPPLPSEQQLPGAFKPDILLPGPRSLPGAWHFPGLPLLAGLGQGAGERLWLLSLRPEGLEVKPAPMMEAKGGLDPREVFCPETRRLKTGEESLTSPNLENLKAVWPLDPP
# Outline: as §1
# ETS2 = molecular target: T8, ETS2 (Homo sapiens, UniProt P15036 1-469); conditions: protein: recombinant; tags: N-terminal GST; dsDNA, one strand shown
# T8 sequence: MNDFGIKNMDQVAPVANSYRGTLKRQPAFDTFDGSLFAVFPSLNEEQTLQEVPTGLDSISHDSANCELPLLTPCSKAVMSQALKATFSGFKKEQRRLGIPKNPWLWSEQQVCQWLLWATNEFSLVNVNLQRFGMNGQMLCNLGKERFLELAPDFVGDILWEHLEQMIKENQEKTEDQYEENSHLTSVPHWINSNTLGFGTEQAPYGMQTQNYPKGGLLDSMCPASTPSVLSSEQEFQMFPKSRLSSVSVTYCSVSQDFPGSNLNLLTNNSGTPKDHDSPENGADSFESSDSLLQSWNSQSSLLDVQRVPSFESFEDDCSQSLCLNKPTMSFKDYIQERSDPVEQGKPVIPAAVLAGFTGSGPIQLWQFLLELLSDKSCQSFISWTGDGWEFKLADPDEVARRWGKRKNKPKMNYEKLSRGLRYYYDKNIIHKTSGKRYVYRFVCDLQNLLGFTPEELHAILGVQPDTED
# Outline: as §1
# SPDEF = molecular target: T9, SPDEF (Homo sapiens, UniProt O95238 1-335); conditions: protein: recombinant; tags: N-terminal GST; dsDNA, one strand shown
# T9 sequence: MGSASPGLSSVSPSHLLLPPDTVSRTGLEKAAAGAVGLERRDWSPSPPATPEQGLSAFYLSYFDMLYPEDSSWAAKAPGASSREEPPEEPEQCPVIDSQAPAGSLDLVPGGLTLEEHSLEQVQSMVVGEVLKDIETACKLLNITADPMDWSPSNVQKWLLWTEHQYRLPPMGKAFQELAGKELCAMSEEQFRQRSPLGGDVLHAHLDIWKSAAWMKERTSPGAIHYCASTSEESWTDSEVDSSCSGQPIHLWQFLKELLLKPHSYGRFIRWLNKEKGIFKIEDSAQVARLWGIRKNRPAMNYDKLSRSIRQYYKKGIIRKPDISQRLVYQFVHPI
# Outline: as §1
# ETV7 = molecular target: T10, ETV7 (Homo sapiens, UniProt Q9Y603 1-341); conditions: protein: recombinant; tags: N-terminal GST; dsDNA, one strand shown
# T10 sequence: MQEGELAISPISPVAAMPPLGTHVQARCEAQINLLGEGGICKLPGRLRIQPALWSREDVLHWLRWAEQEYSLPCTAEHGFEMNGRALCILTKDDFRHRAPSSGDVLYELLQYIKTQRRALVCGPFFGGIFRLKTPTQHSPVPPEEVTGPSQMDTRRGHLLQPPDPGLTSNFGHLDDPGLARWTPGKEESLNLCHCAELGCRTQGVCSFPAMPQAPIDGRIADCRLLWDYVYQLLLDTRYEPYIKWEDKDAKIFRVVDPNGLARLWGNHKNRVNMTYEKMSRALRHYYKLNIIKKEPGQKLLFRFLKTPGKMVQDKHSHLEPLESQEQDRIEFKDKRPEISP
# Outline: as §1
# ELF5 = molecular target: T11, ELF5 (Homo sapiens, UniProt Q9UKW6-2 1-255); conditions: protein: recombinant; tags: N-terminal GST; dsDNA, one strand shown
# T11 sequence: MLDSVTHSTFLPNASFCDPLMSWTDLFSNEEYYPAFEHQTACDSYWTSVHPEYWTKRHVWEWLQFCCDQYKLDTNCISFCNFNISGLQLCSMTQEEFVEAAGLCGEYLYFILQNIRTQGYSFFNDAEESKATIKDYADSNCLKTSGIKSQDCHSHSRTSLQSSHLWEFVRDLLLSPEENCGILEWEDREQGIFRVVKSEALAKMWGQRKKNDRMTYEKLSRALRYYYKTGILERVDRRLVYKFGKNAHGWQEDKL
# Outline: as §1
# ETV3 = molecular target: T12, ETV3 (Homo sapiens, UniProt P41162-2 1-143); conditions: protein: recombinant; tags: N-terminal GST; dsDNA, one strand shown
# T12 sequence: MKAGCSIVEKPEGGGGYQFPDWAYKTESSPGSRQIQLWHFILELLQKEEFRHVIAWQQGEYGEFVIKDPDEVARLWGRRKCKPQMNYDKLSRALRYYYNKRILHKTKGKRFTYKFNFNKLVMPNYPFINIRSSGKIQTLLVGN
# Outline: as §1
# ETV6 = ETV6 (Homo sapiens, UniProt P41212 1-452); conditions: protein: recombinant; tags: N-terminal GST; dsDNA, one strand shown
# Outline: as §1
# Sequence of ETV1 (P50549 whole entry): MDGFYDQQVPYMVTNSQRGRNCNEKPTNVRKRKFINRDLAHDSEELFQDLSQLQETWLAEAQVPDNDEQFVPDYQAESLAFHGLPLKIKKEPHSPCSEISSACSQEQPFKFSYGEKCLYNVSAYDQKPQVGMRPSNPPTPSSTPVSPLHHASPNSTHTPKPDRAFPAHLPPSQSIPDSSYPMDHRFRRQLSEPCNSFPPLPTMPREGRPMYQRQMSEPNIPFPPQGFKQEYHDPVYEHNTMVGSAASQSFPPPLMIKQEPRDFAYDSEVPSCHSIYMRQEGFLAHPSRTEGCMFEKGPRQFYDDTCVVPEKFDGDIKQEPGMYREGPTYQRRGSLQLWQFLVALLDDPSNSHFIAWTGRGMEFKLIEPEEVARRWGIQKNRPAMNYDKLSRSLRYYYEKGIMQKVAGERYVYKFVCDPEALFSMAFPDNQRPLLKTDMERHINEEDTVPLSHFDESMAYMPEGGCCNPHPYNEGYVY
# Sequence of HSF1 (Q00613 whole entry): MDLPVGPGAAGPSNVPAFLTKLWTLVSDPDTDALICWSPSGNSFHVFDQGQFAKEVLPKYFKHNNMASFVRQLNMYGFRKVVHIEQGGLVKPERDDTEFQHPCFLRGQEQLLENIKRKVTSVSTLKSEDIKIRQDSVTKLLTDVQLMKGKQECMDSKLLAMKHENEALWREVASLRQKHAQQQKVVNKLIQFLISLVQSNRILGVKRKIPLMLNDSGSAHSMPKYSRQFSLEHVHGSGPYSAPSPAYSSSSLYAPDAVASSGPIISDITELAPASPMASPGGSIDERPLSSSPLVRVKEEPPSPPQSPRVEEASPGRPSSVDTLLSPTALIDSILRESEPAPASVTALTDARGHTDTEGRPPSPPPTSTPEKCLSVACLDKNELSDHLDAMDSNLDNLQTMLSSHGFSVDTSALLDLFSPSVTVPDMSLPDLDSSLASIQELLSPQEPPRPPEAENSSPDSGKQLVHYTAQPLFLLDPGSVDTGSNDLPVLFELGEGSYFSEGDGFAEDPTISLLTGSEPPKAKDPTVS
# Sequence of CRX (O43186 whole entry): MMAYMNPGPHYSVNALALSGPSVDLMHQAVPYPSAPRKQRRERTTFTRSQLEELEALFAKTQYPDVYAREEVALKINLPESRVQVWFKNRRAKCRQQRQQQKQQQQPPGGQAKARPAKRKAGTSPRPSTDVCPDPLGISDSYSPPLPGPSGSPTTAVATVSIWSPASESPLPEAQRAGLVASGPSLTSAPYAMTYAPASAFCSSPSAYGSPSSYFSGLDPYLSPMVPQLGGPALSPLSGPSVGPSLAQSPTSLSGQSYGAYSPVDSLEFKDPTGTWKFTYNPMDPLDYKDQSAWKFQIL
# Sequence of ELF4 (Q99607 whole entry): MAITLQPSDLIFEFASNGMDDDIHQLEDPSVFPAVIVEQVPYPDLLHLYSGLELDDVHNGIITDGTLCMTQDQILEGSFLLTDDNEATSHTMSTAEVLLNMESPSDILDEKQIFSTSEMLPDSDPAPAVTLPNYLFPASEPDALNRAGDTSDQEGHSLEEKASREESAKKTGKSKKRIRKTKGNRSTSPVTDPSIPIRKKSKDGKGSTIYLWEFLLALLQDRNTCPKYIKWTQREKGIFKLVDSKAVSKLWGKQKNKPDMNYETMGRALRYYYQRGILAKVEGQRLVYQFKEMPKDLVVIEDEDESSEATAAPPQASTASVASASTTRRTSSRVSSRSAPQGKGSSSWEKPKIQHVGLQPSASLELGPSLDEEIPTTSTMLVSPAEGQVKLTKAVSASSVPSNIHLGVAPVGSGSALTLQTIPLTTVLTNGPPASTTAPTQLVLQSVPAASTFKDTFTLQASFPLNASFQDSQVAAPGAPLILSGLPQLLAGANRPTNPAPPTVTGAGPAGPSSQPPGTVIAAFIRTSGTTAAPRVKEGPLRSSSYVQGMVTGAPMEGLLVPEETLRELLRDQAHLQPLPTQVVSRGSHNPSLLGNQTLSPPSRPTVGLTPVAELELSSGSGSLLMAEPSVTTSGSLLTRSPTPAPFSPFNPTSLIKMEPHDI
# Sequence of ETV5 (P41161 whole entry): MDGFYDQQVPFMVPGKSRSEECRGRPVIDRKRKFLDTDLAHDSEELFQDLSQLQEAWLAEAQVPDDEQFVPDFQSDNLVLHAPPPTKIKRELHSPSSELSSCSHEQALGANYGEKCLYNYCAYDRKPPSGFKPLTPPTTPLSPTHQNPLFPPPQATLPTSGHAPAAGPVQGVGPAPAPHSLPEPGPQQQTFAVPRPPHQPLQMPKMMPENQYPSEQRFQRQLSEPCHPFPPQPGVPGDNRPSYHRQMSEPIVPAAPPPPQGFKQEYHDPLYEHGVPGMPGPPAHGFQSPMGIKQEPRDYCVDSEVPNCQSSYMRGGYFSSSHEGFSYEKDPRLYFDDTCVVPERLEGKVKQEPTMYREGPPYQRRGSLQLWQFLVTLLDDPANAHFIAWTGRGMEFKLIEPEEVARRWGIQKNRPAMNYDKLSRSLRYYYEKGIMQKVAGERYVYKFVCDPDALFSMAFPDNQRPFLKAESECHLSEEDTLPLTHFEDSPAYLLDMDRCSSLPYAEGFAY
# Sequence of ETV6 (P41212 whole entry): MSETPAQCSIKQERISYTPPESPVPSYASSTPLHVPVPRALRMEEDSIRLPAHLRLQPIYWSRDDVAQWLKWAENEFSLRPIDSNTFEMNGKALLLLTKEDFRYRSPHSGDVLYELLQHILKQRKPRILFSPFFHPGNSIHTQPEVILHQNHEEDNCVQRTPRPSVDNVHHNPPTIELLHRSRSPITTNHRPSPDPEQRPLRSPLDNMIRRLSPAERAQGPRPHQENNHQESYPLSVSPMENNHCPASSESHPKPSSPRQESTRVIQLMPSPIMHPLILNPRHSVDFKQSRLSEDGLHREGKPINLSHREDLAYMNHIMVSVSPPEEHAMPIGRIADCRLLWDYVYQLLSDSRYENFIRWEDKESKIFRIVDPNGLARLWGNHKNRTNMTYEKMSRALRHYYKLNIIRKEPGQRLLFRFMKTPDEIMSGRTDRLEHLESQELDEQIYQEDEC
sequence,measurement,setting,value
AATGAT,binding signal,FEV,"1.18 fold enrichment (6-mer frequency, TF over GST control)"
same,binding signal,ETV5,"1.14 fold enrichment (6-mer frequency, TF over GST control)"
same,binding signal,HSF1,"1.25 fold enrichment (6-mer frequency, TF over GST control)"
same,binding signal,SPIC,"1.1 fold enrichment (6-mer frequency, TF over GST control)"
same,binding signal,ELF4,"1.17 fold enrichment (6-mer frequency, TF over GST control)"
same,binding signal,ELK4,"1.25 fold enrichment (6-mer frequency, TF over GST control)"
same,binding signal,ETV2,"1.21 fold enrichment (6-mer frequency, TF over GST control)"
same,binding signal,ELF3,"1.17 fold enrichment (6-mer frequency, TF over GST control)"
same,binding signal,CRX,"1.37 fold enrichment (6-mer frequency, TF over GST control)"
same,binding signal,ETV1,"1.07 fold enrichment (6-mer frequency, TF over GST control)"
same,binding signal,ERF,"1.18 fold enrichment (6-mer frequency, TF over GST control)"
same,binding signal,ETV3L,"1.24 fold enrichment (6-mer frequency, TF over GST control)"
same,binding signal,ETS2,"1.12 fold enrichment (6-mer frequency, TF over GST control)"
same,binding signal,SPDEF,"1.13 fold enrichment (6-mer frequency, TF over GST control)"
same,binding signal,ETV7,"1.2 fold enrichment (6-mer frequency, TF over GST control)"
same,binding signal,ELF5,"1.06 fold enrichment (6-mer frequency, TF over GST control)"
same,binding signal,ETV3,"1.21 fold enrichment (6-mer frequency, TF over GST control)"
same,binding signal,ETV6,"1.24 fold enrichment (6-mer frequency, TF over GST control)"
